The source made the active and inactive calls. Unless noted, how the calls were made is not given here.
What was measured:
[1] = A549 cell viability effects, profiling panel, calcein-AM fluorescence, 48 h, basal (AID 1162); settings: higher = more signal; further: test concentration not given here
[2] = adipocyte viability effects, profiling panel, cell-based, 3T3-L1 adipocytes, calcein-AM fluorescence, 48 h, basal (AID 1163); settings: 3T3-L1 adipocytes viability, higher = more signal; further: test concentration not given here
[3] = HepG2 cell viability effects, profiling panel, calcein-AM fluorescence, 48 h, basal (AID 1164); settings: higher = more signal; further: test concentration not given here
[4] = MM1S cell viability effects, profiling panel, calcein-AM fluorescence, 48 h, basal (AID 1165); settings: higher = more signal;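 further: viability of MM1S multiple myeloma cells under basal unstimulated conditions; test concentration not given here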
[5] = basal RPMI8226 viability, no added stimulus, profiling panel, cell-based, calcein-AM fluorescence, 48 h, PK04 Diversity Set (AID 1166); settings: RPMI8226 myeloma viability, higher = more signal;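 further: cells grown under basal conditions without added stimulus; test concentration not given here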
[6] = basal HepG2 mitochondrial membrane potential changes, profiling panel, cell-based, JC-1 fluorescence, 24 h, 100 nL compound (AID 1167); settings: higher = more signal; further: test concentration not given here
[7] = basal 3T3-L1 adipocyte mitochondrial potential changes, profiling panel, cell-based, JC-1 fluorescence, 3T3-L1 adipocytes, 24 h, 100 nL compound (AID 1168); settings: JC-1 mitochondrial fluorescence, higher = more signal, called active from +8 up or from −8 down; further: test concentration not given here
[8] = basal RPMI8226 mitochondrial membrane potential changes, profiling panel, cell-based, JC-1 fluorescence, 24 h, 100 nL compound (AID 1169); settings: RPMI8226 myeloma, JC-1 mitochondrial potential fluorescence, higher = more signal; further: test concentration not given here
[9] = basal MM1S mitochondrial membrane potential changes, profiling panel, cell-based, JC-1 fluorescence, 24 h, 100 nL compound (AID 1170); settings: higher = more signal; further: test concentration not given here
[10] = A549 lung cancer cell viability effects, profiling panel, resazurin fluorescence, 24 h, PK04 Diversity Set (AID 1171); settings: higher = more signal, called active from +8 up or from −8 down; further: test concentration not given here
[11] = HepG2 liver cancer cell viability effects, profiling panel, resazurin fluorescence, 24 h, PK04 Diversity Set (AID 1172); settings: higher = more signal; further: test concentration not given here
[12] = basal S. cerevisiae growth modulation, no modifier, primary screen, OD600, strain BY4716, 24 h, basal condition (AID 1173); settings: OD600, 24 h, higher = more signal, called active from +8 up or from −8 down
[13] = MM1S myeloma cell viability, profiling panel, resazurin fluorescence, basal, 24 h, PK04 Diversity Set (AID 1174); settings: higher = more signal, called active from +8 up or from −8 down;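 further: MM1S multiple myeloma cell line; test concentration not given here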
[14] = biological target: Dihydroorotate dehydrogenase (quinone), mitochondrial (Plasmodium falciparum (isolate 3D7)) (UniProt Q08210); assay: PfDHODH enzyme inhibitors, primary screen, biochemical, C-terminal His tag, absorbance 600 nm (AID 1175); settings: DCIP absorbance 600 nm, higher = more signal, called active from +8 up or from −8 down;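 further: recombinant parasite enzyme with a five histidine tag at its C terminus; test concentration not given here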
Dihydroorotate dehydrogenase (quinone), mitochondrial (Plasmodium falciparum (isolate 3D7)), sequence (Q08210 whole entry, looked up): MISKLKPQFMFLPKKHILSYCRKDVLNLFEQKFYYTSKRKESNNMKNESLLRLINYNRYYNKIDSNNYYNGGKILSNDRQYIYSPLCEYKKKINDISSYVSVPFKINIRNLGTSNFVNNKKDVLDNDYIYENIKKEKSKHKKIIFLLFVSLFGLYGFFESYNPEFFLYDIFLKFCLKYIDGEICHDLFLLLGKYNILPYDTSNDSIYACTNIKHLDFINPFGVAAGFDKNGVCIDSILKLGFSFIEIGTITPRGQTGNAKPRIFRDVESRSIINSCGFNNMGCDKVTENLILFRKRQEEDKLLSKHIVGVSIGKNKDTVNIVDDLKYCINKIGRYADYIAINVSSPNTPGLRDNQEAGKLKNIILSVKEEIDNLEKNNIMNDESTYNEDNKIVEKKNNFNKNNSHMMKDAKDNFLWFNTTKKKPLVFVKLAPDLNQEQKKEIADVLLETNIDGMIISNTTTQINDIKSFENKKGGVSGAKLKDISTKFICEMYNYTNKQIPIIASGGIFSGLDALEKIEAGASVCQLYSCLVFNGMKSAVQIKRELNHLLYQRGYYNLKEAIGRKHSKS

[15] = P. aeruginosa biofilm formation inhibitors, primary screen, strain PAO1, LB-PBS medium, absorbance 600 nm (AID 1176); further: test concentration not given here; settings: P. aeruginosa PAO1 growth/biofilm, A600, 12 h; higher = more signal
[16] = S. cerevisiae RM11-1a growth modifiers, primary screen, strain RM11-1a, OD600, basal, 24 h (AID 1177); settings: OD600, 24 h, higher = more signal, called active from +8 up or from −8 down;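 further: cultures grown under basal conditions with no added stressor; test concentration not given here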
[17] = E. coli acrAB mutant growth effects, primary screen, E. coli filamentation inducers, strain DRC39, OD650, 24 h (AID 1178); settings: higher = more signal, called active from +8 up or from −8 down;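 further: growth measured as culture turbidity by optical density at 650 nm; test concentration not given here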
[18] = E. coli acrAB mutant growth effects, primary screen, E. coli filamentation inducers, strain DRC39, OD650, 48 h (AID 1179);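 further: screen aims at cell division blockers that make cells filament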; settings: E. coli DRC39 delta-acrAB growth, higher = more signal, called active from +8 up or from −8 down
[19] = RPMI8226 myeloma cell viability, profiling panel, resazurin fluorescence, basal, 24 h, PK04 Diversity Set (AID 1180); settings: higher = more signal;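 further: RPMI8826 multiple myeloma cell line at 5000 cells per well; test concentration not given here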
[20] = biological target: E3 ubiquitin-protein ligase XIAP (Homo sapiens) (UniProt P98170); assay: XIAP binders, primary screen, biophysical, small-molecule microarray, fluorescence 635 nm (AID 1181); settings: small-molecule microarray binding, higher = more signal;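 further: score merges 667 nm emission and signal to noise over triplicate slides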
E3 ubiquitin-protein ligase XIAP (Homo sapiens), sequence (P98170 whole entry, looked up): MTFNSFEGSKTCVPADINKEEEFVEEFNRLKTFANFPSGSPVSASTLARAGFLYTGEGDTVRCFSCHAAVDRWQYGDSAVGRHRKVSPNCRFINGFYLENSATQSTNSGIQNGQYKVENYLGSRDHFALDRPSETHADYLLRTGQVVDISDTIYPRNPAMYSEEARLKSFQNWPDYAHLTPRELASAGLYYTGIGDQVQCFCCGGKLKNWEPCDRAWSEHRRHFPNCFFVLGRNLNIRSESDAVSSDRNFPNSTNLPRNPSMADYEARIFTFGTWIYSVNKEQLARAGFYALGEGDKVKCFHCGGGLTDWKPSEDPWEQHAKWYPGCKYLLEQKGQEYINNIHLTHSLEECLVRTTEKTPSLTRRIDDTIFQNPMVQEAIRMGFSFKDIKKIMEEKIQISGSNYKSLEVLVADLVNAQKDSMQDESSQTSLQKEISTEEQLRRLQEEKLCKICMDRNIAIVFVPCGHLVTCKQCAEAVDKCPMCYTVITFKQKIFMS

Row | SMILES | z-score [1] | z-score [2] | z-score [3] | z-score [4] | z-score [5] | z-score [6] | z-score [7] | z-score [8] | z-score [9] | z-score [10] | z-score [11] | z-score [12] | z-score [13] | composite z-score [14] | z-score [15] | z-score [16] | z-score [17] | z-score [18] | z-score [19] | composite z-score [20]
1 | COC(=O)[C@@]1(Cc2ccc(F)cc2)[C@H]2c3cc(C(=O)N4CCCC4)n(CCN4CNCC4=O)c3C[C@H]2CN1C(=O)c1ccccc1 | -0.0823 | 1.32 | -0.403 | -0.0244 | -1.67 | 2.44 | -0.933 (inactive) | -0.452 | -1.23 | 0.415 (inactive) | 0.424 | 1.39 (inactive) | -0.758 (inactive) | -0.421 (inactive) | 0.976 (inactive) | 0.76 (inactive) | 0.264 (inactive) | -1.03 (inactive) | -0.628 | 0.253
2 | Cc1cc(C)cc(N2C(=O)CSC2c2cccc([N+](=O)[O-])c2)c1 (stereo not given) | 0.377 | -0.28 | 0.0887 | 1.22 | 0.699 | 1.43 | 0.786 (inactive) | -0.445 | -0.541 | -0.661 (inactive) | -0.654 | -0.899 (inactive) | -1.81 (inactive) | -1.39 (inactive) | -0.242 (inactive) | 0.265 (inactive) | 0.837 (inactive) | 0.384 (inactive) | -0.341 | 0.0808
3 | CN1C(=O)C2C=CC(C(O)c3ccc(F)cc3)N(Nc3ccccc3)C2C1=O (stereo not given) | -0.434 | -1.02 | -0.613 | -1.82 | 0.196 | -1.81 | -0.8 (inactive) | 0.663 | 0.431 | -0.369 (inactive) | -1.05 | 0.544 (inactive) | -1.24 (inactive) | 0.869 (inactive) | 0.944 (inactive) | 1.38 (inactive) | -1.03 (inactive) | -0.894 (inactive) | -1.58 | 0.0761
4 | C=CCOC(=O)[C@H]1[C@@H]2C(=O)O[C@@H](c3ccccc3)[C@@H](c3ccccc3)N2[C@@H](c2ccc(OCCOC(=O)[C@H]3C[C@H]4C(=O)N[C@@H](CC(C)C)C(=O)N4[C@H]3c3cccc(OCCO)c3)cc2)[C@]12C(=O)Nc1ccc(I)cc12 | -0.681 | 0.329 | 0.281 | -1.15 | -0.0034 | 1.69 | 0.681 (inactive) | -0.762 | -0.7 | -0.0975 (inactive) | -0.054 | 1.9 (inactive) | -0.414 (inactive) | 0.124 (inactive) | 2.9 (inactive) | 0.447 (inactive) | -0.0744 (inactive) | -0.62 (inactive) | -0.385 | -0.0174
5 | COCCCNC(=O)[C@@]1(Sc2ccc(C)cc2)CC(=O)N(C2CCCCC2)[C@@H]1c1ccc(CO)cc1 | -0.162 | 0.152 | -0.574 | -1.59 | -1.45 | -0.155 | 1.07 (inactive) | 0.855 | 0.2 | 0.377 (inactive) | -0.0171 | -0.0904 (inactive) | 0.0246 (inactive) | -0.0365 (inactive) | -0.438 (inactive) | 0.0315 (inactive) | 0.235 (inactive) | -0.195 (inactive) | -0.577 | -0.191
6 | COc1ccc(NC(=O)O[C@H]2[C@H](OC(=O)Nc3ccccc3)[C@@H](OC(=O)Nc3ccccc3)[C@@H](OC)O[C@@H]2CO)cc1 | -1.42 | 0.635 | -1.17 | -1.18 | -2.26 | -0.107 | -0.261 (inactive) | -0.765 | -1.06 | -2.97 (inactive) | -1.58 | 0.559 (inactive) | -2.86 (inactive) | 1.1 (inactive) | 0.304 (inactive) | 2.89 (inactive) | 0.717 (inactive) | -0.141 (inactive) | -1.61 | 0.131
7 | CC(C)C(=C=CC[C@H](O)c1cccc(OCCO)c1)C[C@H](O)c1cc(Cl)cc(Cl)c1O | -0.105 | -0.903 | 0.142 | -1.67 | 0.205 | 0.00345 | 0.375 (inactive) | -0.527 | -0.826 | 1.01 (inactive) | 0.84 | -4.38 (inactive) | 0.0849 (inactive) | -0.0151 (inactive) | 0.33 (inactive) | 0.233 (inactive) | 0.889 (inactive) | 0.709 (inactive) | 1.61 | -0.16
8 | COC(=O)C(CC#Cc1ccc2c(c1)[C@]1(C(=O)N2)[C@H](C(=O)N2CCN(c3ncccn3)CC2)[C@H]2C(=O)O[C@H](c3ccccc3)[C@H](c3ccccc3)N2[C@@H]1c1ccc(OCCO)cc1)C(=O)OC | -0.0572 | -0.609 | 1.09 | 0.607 | 0.363 | -0.612 | 0.895 (inactive) | -0.933 | -1.44 | -0.178 (inactive) | -0.589 | 1.78 (inactive) | -1.45 (inactive) | -8.4 (active) | 3.59 (inactive) | 3.84 (inactive) | 0.475 (inactive) | 1.05 (inactive) | -0.126 | -0.039
9 | COC1OC[C@]2(C)[C@H]3C4=C(CN2C(=O)OC(C)(C)C)[C@H](C)C(CO)C(CO)C4CC[C@@H]13 (stereo not given in full) | 0.657 | 0.281 | 1.3 | 0.728 | -0.944 | 2.82 | 0.0682 (inactive) | 0.287 | -1.08 | -0.634 (inactive) | -1.1 | 1.14 (inactive) | -1.25 (inactive) | -0.0528 (inactive) | 0.523 (inactive) | 1.06 (inactive) | -0.34 (inactive) | 0.154 (inactive) | -0.975 | 0.243

Source: PubChem BioAssay
